Screening data: PubChem BioAssay, several laboratories
This is a sample that favours compounds with a hit; in the whole collection about 2.6% have one here.
TROY signal inh: inhibitors of TROY-driven NF-kB signaling, primary screen, Q293 LMP1-TROYcd cells, NF-kB luciferase, uHTS; AID 1347056, 2019; Q293 LMP1-TROYcd NF-kB luciferase reporter, 4 h; 0.98% of 360,000 active; inhibition, % at 10 µM;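 active = compounds whose plate-normalised and pattern-corrected inhibition of the luciferase reporter signal at the single screening dose is 50% or more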
LGR2 antag: inhibitors of bursicon-induced LGR2 CRE-luciferase signal, primary screen, cell-based, HEK293, CRE-luciferase reporter, bursicon stimulation | AID 720647, 2013 | Drosophila bursicon receptor LGR2 (rickets) | bursicon-stimulated, 4 h | inhibition, % at 9.99 µM | 0.35% of 380,000 active;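 active = drop in luminescence signal, shown as inhibition above about 50% in the replicate tests, limit read from the data, passing the limit was not always enough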;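 also: agonist challenge used bursicon conditioned medium at about half maximal strength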
KKLEB tox: cytotoxicity in KKLEB CF airway cells, primary screen, cytotoxicity control for CF NF-kB inhibitor project, cell-based, uHTS, fluorescence assay plates; KKLEB CF airway cells viability, ATPlite luminescence, overnight; hits give low values; cells stimulated with P. aeruginosa culture filtrate; activity change (cytotoxicity), % at 5 µM; 0.36% of 360,000 active;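 active = corrected activity change at or below -50% at 5 µM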
CF NFkB block: inhibitors of PAF-induced NF-kB signaling, primary screen, cell-based, GFP fluorescence, uHTS. KKLEB NF-kB-GFP reporter, GFP fluorescence overnight. inhibition, % at 5 µM. 0.86% of 360,000 active. AID 588850, 2011;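 active = at least 50% inhibition at 5 µM, scaled per plate between neutral and stimulator controls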;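 also: PAF is a Pseudomonas aeruginosa culture filtrate used as stimulus; plate controls were PAF-stimulated DMSO wells for no effect and unstimulated DMSO wells for full effect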
TWEAK-Fn14 inh: inhibitors of TWEAK-Fn14 signaling, primary screen, luciferase reporter cells, uHTS; AID 1159606, 2016; inhibition, % at 10 µM; TWEAK-stimulated Fn14 reporter cells, luciferase luminescence, 8 h; 2% of 360,000 active; in the data active = inhibition above about 50%
EWS-Fli block: EWS/Fli-driven NR0B1 reporter inhibitors, primary screen, A673 cells, NR0B1 luciferase, luminescence, MLPCN library. inhibition, % at 12.6 µM. 0.67% of 350,000 active. viability-normalised;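 active = mean inhibition of at least 50% after viability correction, with every replicate also passing that limit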;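 also: firefly luciferase signal divided by Alamar Blue viability fluorescence both relative to DMSO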
CF NFkB inh conf: inhibitors of PAF-induced NF-kB signaling, retest, confirmation, cell-based, GFP fluorescence, single concentration; inhibition, % at 5 µM; shares compounds with CF NFkB block; 64% of 1,300 active; KKLEB CF airway cells, overnight; in the data active = inhibition above about 40%;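 also: stimulus PAF is a Pseudomonas aeruginosa filtrate and not platelet activating factor; plate controls were DMSO wells with stimulus for no effect and unstimulated DMSO wells for full effect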
Numbers without * were called inactive; u = inconclusive; x = not tested or not shown.

SMILES	TROY signal inh	LGR2 antag	KKLEB tox	CF NFkB block	TWEAK-Fn14 inh	EWS-Fli block	CF NFkB inh conf
C=CCSc1nc2ccccc2n1C(=O)/C=C/c1ccc(OC)c(OC)c1	15	43	-42	92*	98*	u	103*
Cc1nn(-c2ccccc2)c(C)c1/C=N/NC(=O)c1cc(-c2cccc3ccccc23)n[nH]1	-5	-15	-5	9	14	9	x
COc1ccccc1-c1cc(NC=O)c2ncc(-c3ccc(F)cc3)n2c1	25	-6	-24	67*	55*	8	54*
COc1cccc(-c2c(C(=O)N/N=C/c3sccc3C)nnn2-c2nonc2N)c1	16	13	-10	50*	18	-16	35
COc1cc(-c2cnc3c(NC=O)cc(-c4ccc(C)cc4)cn23)cc(OC)c1OC	-7	-43	-24	51*	1	44	71*
O=C(/C=C/c1ccccc1Cl)c1ccc(O)cc1	4	-32	-10	59*	44	-39	-38
O=C(Nc1ccc2oc(-c3ccccc3)nc2c1)c1cc(-n2cnnc2)ccc1Cl	-34	19	10	-20	32	-50	x
Cc1cc(NC(=O)COC(=O)C2CCN(S(=O)(=O)c3c(Cl)cccc3Cl)CC2)no1	x	x	-4	-17	92*	x	x
Cc1ccc(S(=O)(=O)N(C)C[C@@H]2OCCCC[C@@H](C)Oc3ccc(NS(=O)(=O)c4ccccc4)cc3C(=O)N([C@H](C)CO)C[C@H]2C)cc1	x	8	x	x	x	2	x
CC(=O)N(C)C[C@H]1Oc2cc(C#C[C@@H](C)O)ccc2S(=O)(=O)N([C@@H](C)CO)C[C@H]1C	x	2	x	x	x	-5	x
CCNC(=O)C1(C)CCCN(Cc2ccc(-c3ccccc3)o2)C1 (stereo unspecified)	-13	9	-3	58*	-40	9	63*
C=C1C(=O)O[C@H]2C[C@H]1[C@@H](OC(C)=O)C/C(C)=C/CC/C(C)=C\CC[C@]2(C)O	43	x	-16	77*	86*	56*	65*
CO[C@H]1CN(C)C(=O)c2ccc(NC(=O)C3CC3)cc2OC[C@H](C)N(C(=O)c2ccccn2)C[C@@H]1C	x	5	x	x	x	2	x
COc1ccc(NC(=O)COC(=O)c2c(NC(C)=O)sc(C)c2C)cc1	-52	-26	-45	56*	-28	-10	24
CN1C(=O)c2cc(NC(=O)c3cnccn3)ccc2OC[C@H]2O[C@@H](CC(=O)NC3CCC3)CC[C@H]21	x	8	x	x	x	-1	x
C[C@]12CCC(O)CC1CCC1C2CC[C@]2(C)C(c3cc(C(F)(F)F)n[nH]3)CCC12 (stereo partly specified)	61*	7	-37	56*	-36	11	71*
C=C1CCC[C@]2(C)C[C@H]3OC(=O)C(CNC(C)(CO)CO)[C@H]3CC12 (stereo partly specified)	-3	23	-18	75*	46	4	27
C[C@H](CO)N1C[C@H](C)[C@H](CN(C)S(=O)(=O)c2ccc(F)cc2)Oc2ccc(NC(=O)Nc3ccc4c(c3)OCO4)cc2CC1=O	x	18	x	x	x	39	x
O=[N+]([O-])c1ccc(N2CCCC2)nc1N1CCCC1	1	-18	10	-11	-9	0	x
O=[N+]([O-])c1ccccc1C=NNC(=S)NN=Cc1ccccc1[N+](=O)[O-]	-49	-93	-30	28	-1	-7	x
C[C@@H]1CCCCO[C@H](CN(C)Cc2ccc(Cl)c(Cl)c2)[C@@H](C)CN([C@@H](C)CO)C(=O)c2cc(NC(=O)Nc3cccc4ccccc34)ccc2O1	x	3	x	x	x	2	x
COc1ccc(-c2cc(=O)oc3c(C)c(OC(=O)c4cccs4)ccc23)cc1	21	-24	12	72*	38	-2	96*
C[C@H]1CN([C@@H](C)CO)C(=O)c2cccc(NC(=O)C3CCOCC3)c2O[C@@H]1CN(C)Cc1ccc(Cl)c(Cl)c1	x	-3	x	x	x	2	x
